In PubChem BioAssay AID934 (National Center for Advancing Translational Sciences (NCATS), 2007):
Results filed as inconclusive are left out. Where a call stands in place of a potency, no number is given. Calls of active or inactive are those of the source. Calls follow the shape of the dose curve; as a rule, active = well fitted activation curve with a large enough effect; inconclusive = small, poorly fitted or top-dose-only effect; inactive = flat fitted curve, though single readings scatter.

experiment: Parental Cell Counter Screen for Stat Signaling Pathway Assay; settings: ME-180 (cervical carcinoma) parental cells, blue fluorescence artefact counter-screen; series mostly up to 38.3 µM
Source text: NIH Molecular Libraries Screening Centers Network [MLSCN] NIH Chemical Genomics Center [NCGC] MLSCN Grant: None NCGC Assay Overview: This assay is a counter screen for the Stat signaling pathway assay (PubChem AID 446). The Stat assay is cell-based and measures Interleukin 6 (IL-6) mediated modulation of a beta-lactamase reporter gene controlled by a STAT inducible element (SIE-bla cells, Invitrogen). IL-6 is a cytokine that signals via the JAK/STAT pathway and is implicated in cancer and inflammation. […] Compounds active in the parental ME-180 cells are likely fluorescent.
NCGC Assay Protocol Summary: Cells were trypsinized, washed in assay medium (AM, OPTI MEM with 0.5% fetal bovine serum, 0.1 mM nonessential amino acids, 1 mM sodium pyruvate, 10mM HEPES pH 7.3, 100U/ml penicillin, and 100 ug/ml streptomycin) and suspended at […] in AM. Approximately 2500 cells in 5 uL/well was dispensed into 1536-well plates and the cells were incubated overnight at 37 C. 23 nL of compound were delivered by a pin tool and 1 uL of IL-6 (40 pM final concentration in AM) was added. After plates were incubated at 37 C for 5 hrs, 1uL of detector mix (LiveBLAzerTM, Invitrogen) was added, the plates incubated at room temperature for 2.5 hrs, and fluorescence intensity at 460 and 530 nm emissions was measured at 405 nm excitation by an Envision (Perkin Elmer).

Row | SMILES | Potency
1 | c1ccc2c(c1)[I+]c1ccccc1-2 | inactive
2 | Cc1c2ccncc2c(C)c2c1[nH]c1ccccc12 | 15.8 µM (active)
3 | COc1cccc2c1C(=O)c1c(O)c3c(c(O)c1C2=O)C[C@](O)(/C(C)=N\O)C[C@@H]3O[C@H]1C[C@H](N)[C@@H](O)[C@H](C)O1 | inactive
4 | CN(N=O)c1ccc(O)c(O)c1 | inactive
5 | CCn1cnc2c(Nc3cccc(Cl)c3)nc(N[C@@H]3CCCC[C@H]3N)nc21 | inactive
6 | CC[C@]1(O)C(=O)OCc2c1cc1n(c2=O)Cc2cc3ccccc3nc2-1 | inactive
7 | O=c1ccc2cc(O[C@H]3O[C@@H](CO)[C@@H](O)[C@@H](O)[C@@H]3O)c(O)cc2o1 | 15.8 µM (active)
8 | COC1=C(C)C(=O)c2c(c(COC(N)=O)c3n2C[C@@H]2[C@@H]3N2C)C1=O (stereo not given in full) | 12.6 µM (active)
9 | COc1ccc2c3c([nH]c2c1)C(C)=NCC3 | 12.6 µM (active)
10 | COC(=O)C(O)(c1ccc(NC(=O)c2ccco2)c(OC)c1)C(F)(F)F (stereo not given) | 0.0063 µM (active)
